Measurements published in the supplement of paper PMC10849652.
The full data set covers some 7,900 targets. This sample favours those with a hit. About 0.6% of all pairs of compound and target were hits.

Tests used:
Assay in all cases: log2 fold change, soluble protein after heating vs DMSO (PISA); higher = thermal stabilisation; K562 cells, 10 uM, 30 min; active = over 0.2 and 3.5 SD of the protein, either way, in both replicates (recomputed)
IRAK-1-4 Inhibitor I = compound: C1COCCN1CCN2C3=CC=CC=C3N=C2NC(=O)C4=CC(=CC=C4)[N+](=O)[O-] [IRAK-1-4 Inhibitor I]
Outline: (§1)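 Aliquots of K562 cells (2×10^6 cells/mL) treated with 10 μM compound for 30 min were heated for 3 min over 48°C-58°C. After pooling and extraction in PBS with 0.5% NP-40 at 4°C, soluble protein from a 21,000xg, 90 min spin was quantified by TMTpro 16plex LC-MS/MS with channel sums equalised. Thermal stability is expressed against control samples, from duplicates, as a log2 fold change.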

ibrutinib = compound: C=CC(=O)N1CCC[C@@H](n2nc(-c3ccc(Oc4ccccc4)cc3)c3c(N)ncnc32)C1 [ibrutinib]
Outline: as §1

[1] = compound: CC(=O)c1cnc2ccc(-c3cc(Cl)c(O)c(Cl)c3)nc2c1N[C@H]1CC[C@H](CN(C)C)CC1
Outline: as §1

ralimetinib = compound: CC(C)(C)Cn1c(N)nc2ccc(-c3[nH]c(C(C)(C)C)nc3-c3ccc(F)cc3)nc21 [ralimetinib]
Outline: as §1

[2] = compound: CC(C)(O)CC(=O)NCCn1ccc2ncnc(Nc3ccc(Oc4cccc(C(F)(F)F)c4)c(Cl)c3)c21
Outline: as §1

[3] = compound: CC(C)C1=C2N=C(C=C(N2N=C1)NCC3=CC=CC=C3)NCCCCCCN
Outline: as §1

[4] = compound: CC(C)C[C@@H](C=O)NC(=O)[C@H](CC(C)C)NC(=O)[C@H](CC(C)C)NC(=O)OCc1ccccc1
Outline: as §1

pinometostat = compound: CC(C)N(C[C@H]1O[C@@H](n2cnc3c(N)ncnc32)[C@H](O)[C@@H]1O)[C@H]1C[C@@H](CCc2nc3cc(C(C)(C)C)ccc3[nH]2)C1 [pinometostat]
Outline: as §1

[5] = compound: CC1=C(C(CC(=O)N1)C2=CC=C(C=C2)C(F)(F)F)C(=O)NC3=C(C=C4C(=C3)C=NN4)F
Outline: as §1

[6] = compound: CC1=C(C2=C(C=C1)C(=O)C3=CC=CC=C3N2CCCN)C
Outline: as §1

[7] = compound: CC1=C(C=C(C=C1)NC(=O)C2=CC(=CC=C2)C(C)(C)C#N)NC3=CC4=C(C=C3)N=CN(C4=O)C
Outline: as §1

[8] = compound: CC1=C(C=C(C=C1)NC(=O)C2=CC(=CC=C2)N(C)C)NC(=O)C3=CC=C(C=C3)O
Outline: as §1

[9] = compound: CC1=CC=C(C=C1)SC2=C3C=C(SC3=CN=C2)C(=O)N
Outline: as §1

[10] = compound: CC1=NC(=CC=C1)C2=C(N=C(N2)C(C)(C)C)C3=CC4=NC=CN=C4C=C3
Outline: as §1

Nexturastat A = compound: CCCCN(Cc1ccc(C(=O)NO)cc1)C(=O)Nc1ccccc1 [Nexturastat A]
Outline: as §1

vemurafenib = compound: CCCS(=O)(=O)Nc1ccc(F)c(C(=O)c2c[nH]c3ncc(-c4ccc(Cl)cc4)cc23)c1F [vemurafenib]
Outline: as §1

[11] = compound: CCCS(=O)(=O)Nc1ccc(F)c(C(=O)c2c[nH]c3ncc(Cl)cc23)c1F
Outline: as §1

[12] = compound: CCCc1cc(C)[nH]c(=O)c1CNC(=O)c1cc(-c2ccnc(N3CCN(C)CC3)c2)cc2c1cnn2C(C)C
Outline: as §1

givinostat = compound: CCN(CC)Cc1ccc2cc(COC(=O)Nc3ccc(C(=O)NO)cc3)ccc2c1 [givinostat]
Outline: as §1

barasertib = compound: CCN(CCCOc1ccc2c(Nc3cc(CC(=O)Nc4cccc(F)c4)[nH]n3)ncnc2c1)CCOP(=O)(O)O [barasertib]
Outline: as §1

Measured: log2 fold change

TMEM223 (UniProt A0PJW6)
Sequence of UniProt A0PJW6 (A0PJW6 whole entry, looked up): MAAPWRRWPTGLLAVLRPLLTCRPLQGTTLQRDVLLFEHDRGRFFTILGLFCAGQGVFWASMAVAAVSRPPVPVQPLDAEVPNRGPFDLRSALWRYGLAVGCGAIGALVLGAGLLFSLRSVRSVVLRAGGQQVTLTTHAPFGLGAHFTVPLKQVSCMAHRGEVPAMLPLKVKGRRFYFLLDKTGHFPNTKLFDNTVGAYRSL
inactive: IRAK-1-4 Inhibitor I 0.039 | ibrutinib 0.006 | [1] -0.101 | ralimetinib -0.009 | [2] 0.114 | [3] -0.063 | [4] 0 | pinometostat -0.019 | [5] -0.087 | [6] 0.042 | [7] 0.034 | [8] -0.001 | [9] -0.026 | [10] 0.058 | Nexturastat A -0.13 | vemurafenib 0.084 | [11] 0.055 | [12] -0.128 | givinostat 0.002 | barasertib 0.041

USP24 (UniProt Q9UPU5)
inactive: IRAK-1-4 Inhibitor I 0.052 | ibrutinib 0.086 | [1] 0.156 | ralimetinib -0.077 | [2] -0.093 | [3] 0.004 | [4] -0.043 | pinometostat -0.026 | [5] -0.08 | [6] 0.017 | [7] 0.114 | [8] -0.026 | [9] 0 | [10] 0.012 | Nexturastat A -0.047 | vemurafenib 0 | [11] 0.052 | [12] -0.042 | givinostat 0.011 | barasertib -0.053

VPS37A (UniProt Q8NEZ2)
inactive: IRAK-1-4 Inhibitor I 0.045 | ibrutinib -0.011 | [1] -0.07 | ralimetinib 0.053 | [2] -0.025 | [3] -0.143 | [4] 0.094 | pinometostat 0.045 | [5] -0.047 | [6] -0.066 | [7] -0.015 | [8] -0.171 | [9] 0.019 | [10] 0.001 | Nexturastat A -0.048 | vemurafenib 0.128 | [11] 0.054 | [12] 0.014 | givinostat 0.14 | barasertib 0.076

UCHL5 (UniProt Q9Y5K5)
inactive: IRAK-1-4 Inhibitor I -0.041 | ibrutinib -0.051 | [1] -0.012 | ralimetinib 0.03 | [2] -0.028 | [3] -0.161 | [4] 0.054 | pinometostat -0.004 | [5] -0.004 | [6] -0.018 | [7] 0.014 | [8] -0.07 | [9] 0.019 | [10] 0.053 | Nexturastat A 0.048 | vemurafenib 0.075 | [11] 0.08 | [12] 0.003 | givinostat 0.057 | barasertib 0.024

TMEM214 (UniProt Q6NUQ4)
inactive: IRAK-1-4 Inhibitor I -0.076 | ibrutinib -0.063 | [1] 0.028 | ralimetinib -0.03 | [2] 0.019 | [3] 0.066 | [4] 0.044 | pinometostat 0.073 | [5] 0.014 | [6] 0.074 | [7] -0.038 | [8] -0.054 | [9] 0.023 | [10] 0.007 | Nexturastat A 0.062 | vemurafenib 0.046 | [11] 0.065 | [12] 0 | givinostat 0.021 | barasertib -0.03

WARS2 (UniProt Q9UGM6)
Sequence of UniProt Q9UGM6 (Q9UGM6 whole entry, looked up): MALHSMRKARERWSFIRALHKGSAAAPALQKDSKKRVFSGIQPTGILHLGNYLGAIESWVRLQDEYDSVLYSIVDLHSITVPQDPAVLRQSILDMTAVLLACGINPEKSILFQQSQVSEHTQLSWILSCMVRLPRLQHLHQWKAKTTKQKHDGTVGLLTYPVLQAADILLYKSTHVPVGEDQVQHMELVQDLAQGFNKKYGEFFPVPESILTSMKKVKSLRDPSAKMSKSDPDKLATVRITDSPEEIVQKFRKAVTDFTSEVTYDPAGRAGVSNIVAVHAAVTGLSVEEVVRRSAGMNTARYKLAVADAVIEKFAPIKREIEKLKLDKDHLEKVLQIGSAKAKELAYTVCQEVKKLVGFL
inactive: IRAK-1-4 Inhibitor I -0.016 | ibrutinib -0.075 | [1] -0.031 | ralimetinib -0.017 | [2] -0.144 | [3] -0.204 | [4] 0.016 | pinometostat -0.053 | [5] -0.026 | [6] -0.004 | [7] -0.03 | [8] 0.032 | [9] 0.018 | [10] 0.074 | Nexturastat A -0.128 | vemurafenib 0.048 | [11] 0.136 | [12] 0.042 | givinostat -0.026 | barasertib 0.012

TMEM208 (UniProt Q9BTX3)
inactive: IRAK-1-4 Inhibitor I 0.04 | ibrutinib -0.09 | [1] 0.078 | ralimetinib -0.145 | [2] -0.088 | [4] 0.046 | pinometostat 0.081 | [5] -0.016 | [6] 0.081 | [7] -0.093 | [8] 0.005 | [9] 0.037 | [10] -0.022 | Nexturastat A -0.112 | vemurafenib -0.06 | [11] 0.035 | [12] -0.219 | givinostat 0.097 | barasertib -0.012
active: [3] -0.412

UGGT1 (UniProt Q9NYU2)
inactive: IRAK-1-4 Inhibitor I -0.011 | ibrutinib -0.027 | [1] 0.001 | ralimetinib 0.001 | [2] -0.028 | [3] -0.007 | [4] -0.038 | pinometostat 0.028 | [5] -0.003 | [6] 0.023 | [7] -0.001 | [8] 0.004 | [9] 0.001 | [10] -0.018 | Nexturastat A 0.014 | vemurafenib 0 | [11] 0.003 | [12] 0.024 | givinostat 0.02 | barasertib 0

WASH2P (UniProt Q6VEQ5)
Sequence of UniProt Q6VEQ5 (Q6VEQ5 whole entry, looked up): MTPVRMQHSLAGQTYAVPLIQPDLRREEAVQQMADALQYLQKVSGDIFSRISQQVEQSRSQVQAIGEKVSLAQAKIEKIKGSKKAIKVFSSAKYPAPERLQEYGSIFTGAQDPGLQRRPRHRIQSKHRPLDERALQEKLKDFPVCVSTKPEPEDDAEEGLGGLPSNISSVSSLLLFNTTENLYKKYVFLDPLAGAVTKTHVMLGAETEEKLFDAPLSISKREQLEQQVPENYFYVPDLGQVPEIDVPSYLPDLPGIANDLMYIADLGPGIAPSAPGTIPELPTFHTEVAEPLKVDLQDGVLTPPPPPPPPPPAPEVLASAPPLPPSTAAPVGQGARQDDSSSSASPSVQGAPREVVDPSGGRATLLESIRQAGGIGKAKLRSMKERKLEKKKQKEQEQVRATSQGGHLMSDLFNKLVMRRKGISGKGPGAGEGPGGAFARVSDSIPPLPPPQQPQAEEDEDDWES
active: [3] -0.234
inactive: IRAK-1-4 Inhibitor I 0.001 | ibrutinib -0.049 | [1] 0.052 | ralimetinib 0.022 | [2] 0.048 | [4] 0.025 | pinometostat -0.016 | [5] -0.022 | [6] 0.026 | [7] -0.001 | [8] -0.034 | [9] 0.019 | [10] 0 | Nexturastat A 0.139 | vemurafenib 0.03 | [11] -0.01 | [12] 0.026 | givinostat -0.007 | barasertib 0.043

TRMT10C (UniProt Q7L0Y3)
inactive: IRAK-1-4 Inhibitor I 0.029 | ibrutinib 0.011 | [1] -0.07 | ralimetinib -0.06 | [2] -0.055 | [3] 0.012 | [4] 0.005 | pinometostat -0.021 | [5] 0.016 | [6] 0.014 | [7] 0.013 | [8] -0.051 | [9] 0.017 | [10] 0.007 | Nexturastat A -0.095 | vemurafenib 0.015 | [11] 0.042 | [12] -0.013 | givinostat -0.022 | barasertib 0.041

UBA1 (UniProt P22314)
inactive: IRAK-1-4 Inhibitor I -0.145 | ibrutinib -0.058 | [1] -0.047 | ralimetinib 0.068 | [2] -0.15 | [4] -0.055 | pinometostat 0.019 | [5] 0.023 | [6] 0.336 | [7] 0.039 | [8] -0.054 | [9] 0.048 | [10] 0.006 | Nexturastat A -0.066 | vemurafenib 0.084 | [11] 0.089 | [12] 0.058 | givinostat 0.074 | barasertib 0.138
active: [3] -0.363

TSC2 (UniProt P49815)
Sequence of UniProt P49815 (P49815 whole entry, looked up): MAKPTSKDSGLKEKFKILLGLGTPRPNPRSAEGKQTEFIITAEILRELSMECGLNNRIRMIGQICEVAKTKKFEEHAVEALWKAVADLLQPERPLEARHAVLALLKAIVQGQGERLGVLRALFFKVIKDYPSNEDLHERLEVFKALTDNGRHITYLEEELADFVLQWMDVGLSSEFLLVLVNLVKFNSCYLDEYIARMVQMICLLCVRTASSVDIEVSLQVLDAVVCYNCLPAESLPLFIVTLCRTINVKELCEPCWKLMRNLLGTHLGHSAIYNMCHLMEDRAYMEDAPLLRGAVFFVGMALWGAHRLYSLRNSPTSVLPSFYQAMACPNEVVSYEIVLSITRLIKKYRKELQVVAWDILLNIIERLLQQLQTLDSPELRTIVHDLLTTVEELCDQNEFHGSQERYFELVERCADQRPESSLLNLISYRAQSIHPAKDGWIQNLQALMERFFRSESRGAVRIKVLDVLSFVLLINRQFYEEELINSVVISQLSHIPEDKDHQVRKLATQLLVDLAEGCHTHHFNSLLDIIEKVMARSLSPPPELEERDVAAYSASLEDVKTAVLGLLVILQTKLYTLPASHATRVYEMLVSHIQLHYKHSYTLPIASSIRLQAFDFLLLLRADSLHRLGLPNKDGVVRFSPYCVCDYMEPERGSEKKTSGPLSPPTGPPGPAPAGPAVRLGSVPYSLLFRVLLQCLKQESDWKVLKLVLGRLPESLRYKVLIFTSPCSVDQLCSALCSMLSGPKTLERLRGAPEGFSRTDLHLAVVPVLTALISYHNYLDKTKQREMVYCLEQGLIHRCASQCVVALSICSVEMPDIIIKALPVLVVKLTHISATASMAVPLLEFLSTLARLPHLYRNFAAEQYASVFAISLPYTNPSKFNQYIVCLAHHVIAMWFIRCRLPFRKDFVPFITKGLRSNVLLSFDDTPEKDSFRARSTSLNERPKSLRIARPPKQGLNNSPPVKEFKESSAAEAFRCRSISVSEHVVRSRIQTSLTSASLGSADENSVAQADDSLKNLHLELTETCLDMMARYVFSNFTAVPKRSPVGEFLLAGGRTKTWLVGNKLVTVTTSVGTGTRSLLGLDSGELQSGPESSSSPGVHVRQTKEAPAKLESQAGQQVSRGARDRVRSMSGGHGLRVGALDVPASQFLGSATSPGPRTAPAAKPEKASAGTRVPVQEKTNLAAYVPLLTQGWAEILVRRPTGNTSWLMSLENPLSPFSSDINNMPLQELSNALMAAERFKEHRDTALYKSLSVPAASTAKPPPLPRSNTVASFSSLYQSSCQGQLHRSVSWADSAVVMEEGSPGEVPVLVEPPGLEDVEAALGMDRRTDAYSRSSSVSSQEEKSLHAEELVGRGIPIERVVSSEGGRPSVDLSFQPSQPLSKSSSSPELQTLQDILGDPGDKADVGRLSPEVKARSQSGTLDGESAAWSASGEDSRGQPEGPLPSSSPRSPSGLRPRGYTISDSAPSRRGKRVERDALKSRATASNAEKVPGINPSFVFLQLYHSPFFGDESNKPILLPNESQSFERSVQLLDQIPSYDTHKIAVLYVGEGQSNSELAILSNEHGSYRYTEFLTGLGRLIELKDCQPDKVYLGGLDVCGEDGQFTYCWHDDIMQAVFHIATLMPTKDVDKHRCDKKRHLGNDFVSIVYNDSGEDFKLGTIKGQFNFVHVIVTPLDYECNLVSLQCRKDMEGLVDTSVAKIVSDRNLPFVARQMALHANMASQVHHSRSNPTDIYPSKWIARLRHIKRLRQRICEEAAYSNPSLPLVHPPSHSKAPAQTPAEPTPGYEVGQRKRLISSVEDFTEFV
inactive: IRAK-1-4 Inhibitor I -0.045 | ibrutinib 0.028 | [1] 0.05 | ralimetinib 0.091 | [2] -0.001 | [3] 0.103 | [4] 0.056 | pinometostat 0.085 | [6] 0.105 | [7] -0.09 | [8] 0.004 | [9] -0.076 | [10] -0.139 | Nexturastat A 0.173 | [11] 0.098 | [12] -0.036 | givinostat -0.043 | barasertib -0.015

TRAPPC11 (UniProt Q7Z392)
Sequence of UniProt Q7Z392 (Q7Z392 whole entry, looked up): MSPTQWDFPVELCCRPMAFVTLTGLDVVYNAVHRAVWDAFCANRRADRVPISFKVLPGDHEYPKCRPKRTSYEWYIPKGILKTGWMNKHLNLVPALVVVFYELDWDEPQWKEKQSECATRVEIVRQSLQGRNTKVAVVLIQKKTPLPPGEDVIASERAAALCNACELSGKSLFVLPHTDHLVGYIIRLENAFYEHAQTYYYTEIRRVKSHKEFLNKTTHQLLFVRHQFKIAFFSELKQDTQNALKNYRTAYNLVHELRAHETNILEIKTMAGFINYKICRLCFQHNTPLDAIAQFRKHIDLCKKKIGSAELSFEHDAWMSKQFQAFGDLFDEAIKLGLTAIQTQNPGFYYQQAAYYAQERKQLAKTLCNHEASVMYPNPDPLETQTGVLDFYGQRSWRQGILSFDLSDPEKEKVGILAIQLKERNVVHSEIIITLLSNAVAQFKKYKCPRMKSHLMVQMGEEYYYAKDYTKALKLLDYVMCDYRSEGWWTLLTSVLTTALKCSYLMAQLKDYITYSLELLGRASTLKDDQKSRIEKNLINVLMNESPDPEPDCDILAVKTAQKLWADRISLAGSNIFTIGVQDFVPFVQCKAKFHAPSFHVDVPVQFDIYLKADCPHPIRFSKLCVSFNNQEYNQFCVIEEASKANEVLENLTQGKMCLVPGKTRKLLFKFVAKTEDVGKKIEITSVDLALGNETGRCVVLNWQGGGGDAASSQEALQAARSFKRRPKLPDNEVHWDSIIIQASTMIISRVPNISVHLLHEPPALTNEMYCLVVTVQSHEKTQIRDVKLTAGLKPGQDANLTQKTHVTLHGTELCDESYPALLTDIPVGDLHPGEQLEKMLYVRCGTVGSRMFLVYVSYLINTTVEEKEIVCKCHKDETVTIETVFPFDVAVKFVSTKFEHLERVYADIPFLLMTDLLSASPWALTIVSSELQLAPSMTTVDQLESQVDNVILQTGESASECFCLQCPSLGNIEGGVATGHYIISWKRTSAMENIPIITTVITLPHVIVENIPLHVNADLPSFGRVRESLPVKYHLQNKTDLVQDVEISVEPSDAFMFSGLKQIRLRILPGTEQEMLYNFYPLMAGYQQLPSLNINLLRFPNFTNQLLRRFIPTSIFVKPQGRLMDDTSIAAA
inactive: IRAK-1-4 Inhibitor I -0.007 | ibrutinib 0.001 | [1] -0.048 | ralimetinib 0.034 | [2] -0.063 | [3] -0.064 | [4] 0.012 | pinometostat 0.032 | [5] -0.048 | [6] 0.028 | [7] 0.098 | [8] 0.01 | [9] -0.014 | [10] -0.053 | Nexturastat A 0.046 | vemurafenib 0.033 | [11] 0.025 | [12] -0.012 | givinostat 0.037 | barasertib 0.025

USP48 isoform 8 (UniProt Q86UV5)
Sequence of UniProt Q86UV5 (Q86UV5 whole entry, looked up): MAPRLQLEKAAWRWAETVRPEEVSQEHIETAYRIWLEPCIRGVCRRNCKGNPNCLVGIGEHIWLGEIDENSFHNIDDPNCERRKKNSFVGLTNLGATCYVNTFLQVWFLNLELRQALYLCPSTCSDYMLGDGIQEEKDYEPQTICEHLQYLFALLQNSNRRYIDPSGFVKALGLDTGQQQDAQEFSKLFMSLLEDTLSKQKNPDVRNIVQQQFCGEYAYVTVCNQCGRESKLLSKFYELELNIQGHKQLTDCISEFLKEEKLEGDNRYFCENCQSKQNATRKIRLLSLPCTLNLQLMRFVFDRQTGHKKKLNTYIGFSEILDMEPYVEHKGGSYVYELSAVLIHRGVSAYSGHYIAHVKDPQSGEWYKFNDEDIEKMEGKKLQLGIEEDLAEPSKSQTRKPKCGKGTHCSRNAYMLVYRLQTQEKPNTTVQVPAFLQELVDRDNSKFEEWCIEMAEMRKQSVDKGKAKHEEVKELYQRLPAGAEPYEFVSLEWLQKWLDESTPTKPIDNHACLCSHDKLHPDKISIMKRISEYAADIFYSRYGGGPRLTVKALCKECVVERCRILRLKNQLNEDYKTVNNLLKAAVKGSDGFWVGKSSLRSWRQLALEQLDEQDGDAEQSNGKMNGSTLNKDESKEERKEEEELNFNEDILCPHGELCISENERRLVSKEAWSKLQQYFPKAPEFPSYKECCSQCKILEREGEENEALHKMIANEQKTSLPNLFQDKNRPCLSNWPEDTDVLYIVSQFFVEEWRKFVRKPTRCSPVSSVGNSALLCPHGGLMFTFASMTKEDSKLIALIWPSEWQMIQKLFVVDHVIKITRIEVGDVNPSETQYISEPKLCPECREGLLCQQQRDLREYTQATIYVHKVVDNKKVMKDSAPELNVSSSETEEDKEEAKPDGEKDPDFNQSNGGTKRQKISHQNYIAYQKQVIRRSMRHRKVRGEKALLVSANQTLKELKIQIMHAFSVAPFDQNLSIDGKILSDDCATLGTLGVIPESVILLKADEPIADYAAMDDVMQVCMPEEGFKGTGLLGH
inactive: IRAK-1-4 Inhibitor I -0.09 | ibrutinib -0.071 | [1] -0.014 | ralimetinib 0.046 | [2] -0.207 | [3] -0.278 | [4] 0.052 | pinometostat 0.008 | [5] 0.003 | [6] -0.101 | [7] 0.128 | [8] -0.094 | [9] -0.054 | [10] 0.119 | Nexturastat A -0.006 | vemurafenib 0.162 | [11] 0.142 | [12] 0.103 | givinostat 0.144 | barasertib 0.14

VPS33A (UniProt Q96AX1)
active: [3] -0.299
inactive: IRAK-1-4 Inhibitor I -0.017 | ibrutinib -0.021 | [1] -0.001 | ralimetinib 0.048 | [2] -0.065 | [4] 0.054 | pinometostat 0.099 | [5] 0.035 | [6] 0.005 | [7] -0.013 | [8] -0.074 | [9] -0.016 | [10] -0.021 | Nexturastat A -0.024 | vemurafenib 0.003 | [11] 0.036 | [12] 0.04 | givinostat 0.058 | barasertib 0.068

UBIAD1 (UniProt Q9Y5Z9)
inactive: IRAK-1-4 Inhibitor I 0.012 | ibrutinib -0.009 | [1] -0.055 | ralimetinib -0.032 | [3] -0.069 | [4] 0.029 | pinometostat -0.104 | [5] -0.04 | [6] 0.047 | [7] -0.03 | [8] 0.059 | [9] 0.004 | [10] 0.015 | vemurafenib 0.07 | [11] 0.093 | [12] 0.023 | givinostat 0.043 | barasertib 0.023
